In PubChem BioAssay AID743093 (The Scripps Research Institute Molecular Screening Center, 2013):
In all, about 150,000 compounds went through this assay and about 100 (0.067%) were called active. Only a selection was taken, and actives are over-represented in it overall. Values without a mark were called inactive.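 How the source made its calls: active means inhibition above the mean plus 3 SD of compounds within the control limits, set per campaign (cut at about 38% in these data); inactive means the rest.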

Experiment: reduced ATP in mature Plasmodium gametocytes – ATP luminescence, HTS, primary screen (AID 743093);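 further: 0% = DMSO wells and 100% = medium only without gametocytes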
Settings: P. falciparum stage V gametocytes, 24 h, at 10.9 µM, hits give high values

| Structure (SMILES) | inhibition |
| --- | --- |
| COc1ccc(OCC(O)CN(C)C(=O)C(C)Oc2ccccc2)cc1 (stereo unspecified) | -38.3% |
| COc1ccc(N(CC(=O)NCCSCc2cccc(Cl)c2)S(C)(=O)=O)cc1 | 1.88% |
| Cc1cccc(NC(=O)CCN2CC(C)CC(C)C2)c1 (stereo unspecified) | -2.59% |
| O=S(=O)(c1cccc(C(F)(F)F)c1)N1CCN(c2cnccn2)CC1 | -34.2% |
| Cc1nnc(C)c2c(C)n(N)c(C)c12 | -1.23% |
| CCCn1c(=O)c(C(=O)Nc2cc(C)ccn2)c(O)c2ccccc21 | -14.8% |
| COc1ccc(OC)c(C(=O)NC(CC(N)=O)c2ccc(N3CCC(N4CCCCC4)CC3)c([N+](=O)[O-])c2)c1 (stereo unspecified) | 0.29% |
| C=CC[C@@H](CC(=O)N[C@@H](CO)Cc1ccccc1)C(=O)NCCOC(=O)[C@@H](CC=C)CC(=O)OC(C)(C)C | -18.1% |
| Cc1cc2nc3n(c2cc1C)CC1CC(C(=O)NCCC(C)C)N(C)C31 (stereo unspecified) | 6.88% |
| Cc1cccc(C(=O)N2CCC(c3nc4ccccc4s3)CC2)c1 | 13% |
| Cc1ccc(-c2ccnc3[nH]n(-c4ccccc4)c(=O)c23)cc1 | -20.9% |
| CCC(=O)Nc1ccc(C(=O)NNC(=O)c2ccc(Cl)cc2)cc1 | 1.21% |
| CCOC(=O)[C@H]1[C@H]2COc3cc(OC)ccc3[C@@H]2N2C(=O)CN(Cc3ccc(Cl)cc3)C(=O)[C@@]12C | -23.5% |
| O=[N+]([O-])c1ccc(NC(=S)N2CCN(c3ccccn3)CC2)cc1 | 3.29% |
| Cc1cc(C)n(-c2ccc3nncn3n2)n1 | 38.2% (active) |
| Cn1c(Nc2cccc(Cl)c2)nc2ccccc21 | -9.18% |
| CCOc1cc(/C=N/Nc2cc(C)nc3ccc(C)cc23)ccc1O | 10.4% |
| CC(C)(C)NC(=O)/C(=C/c1cccnc1)NC(=O)c1ccco1 | -3.01% |
| O=C(CN1CCCCCC1)Nc1c(Cl)cc(Cl)cc1Cl | -23.1% |
| COc1ccccc1OCCCCCCN1CCN(C)CC1 | 14.7% |
| Cc1c(CN2CC[C@@H](N3CCN(c4ccccn4)CC3)[C@H](O)C2)[nH]c2ccc(F)cc12 | -10.1% |
| COc1ccc(NC(=O)C2=NNC(=O)CC2)cc1S(=O)(=O)N1CCCCC1 | 3.13% |
| COc1ccc(-c2sc3ccc(OC)cc3c2C#Cc2ccccn2)cc1 | 11.6% |
| O=C(Nc1cccc(S(=O)(=O)NC2=NCCC2)c1)C1CCCCC1 | -1.09% |

| Structure (SMILES) | inhibition |
| --- | --- |
| O=C(N[C@@H]1C/C=C\C[C@@H](CC(=O)N(CCO)Cc2ccccc2)C(=O)N[C@H](Cc2ccccc2)COC1=O)OCC1c2ccccc2-c2ccccc21 | -0.76% |
| CC(=O)N1CCC(N(C(=O)Nc2ccc(Cl)cc2)C(C)C)CC1 | -9.52% |
| O=C(CCCCO)c1ccc(O)c(Cl)c1 | -2.03% |
| CCC1=NN2C(=N)/C(=C/c3cc(C)n(-c4ccccc4)c3C)C(=O)N=C2S1 | 20.8% |
| O=C1NC[C@@H](c2ccccc2)OC(=O)[C@H](Cc2ccc(F)cc2)CC/C=C/C[C@H]1CC(=O)N(CCO)Cc1ccccc1 | 4.53% |
| Cn1cc(CN2CCC(C(O)CCc3ccccc3)CC2)c(-c2ccccc2F)n1 (stereo unspecified) | 9.2% |
| CC(=O)C(C)n1cnc2scc(-c3ccc(C)cc3)c2c1=O (stereo unspecified) | 13.9% |
| CCOCCn1[nH]c2ccccc2c1=O | -10.4% |
| Cc1ccc(C(=O)NNC2=Nc3cc([N+](=O)[O-])ccc3OC2)cc1 | 5.16% |
| CCOC(=O)c1c(N)sc2c1CCCC2=O | -6.75% |
| CCc1nc(N2CCN(C(C)=O)CC2)c2c3c(sc2n1)CCCC3 | -2.91% |
| CC(=O)NCC(=O)NC1CCCc2c1cnn2-c1ccccc1F (stereo unspecified) | -0.98% |
| COc1cc(OC)cc(-c2c(C#Cc3ccsc3)c3cc(-c4ccc(SC)cc4)ccc3n2C)c1 | 3.56% |
| O=[N+]([O-])c1ccccc1/C=C/CN1CCCC(CO)C1 (stereo unspecified) | -16.5% |
| COc1ccccc1C1=CC(=O)C[C@H](c2ccc(F)cc2)C1 | -32.5% |
| COc1ccc(Cc2cc(-c3ccc(F)cc3)n[nH]c2=O)cc1 | -14.6% |
| CCCNC(=S)N1CCC(NC(=O)c2ccc(OC)cc2)CC1 | -3.26% |
| CSc1ccc(S(=O)(=O)N2CCC(C(=O)NCCc3ccccc3)CC2)cc1 | -3.09% |
| CCN1C(=S)N[C@@H](CCc2ccccc2)[C@H](C(=O)OC)[C@H]1C | 12.5% |
| O=C1CC(=O)Nc2cc(S(=O)(=O)N3CCN(c4cccc(C(F)(F)F)c4)CC3)ccc2N1 | 38.8% (active) |
| CCc1nnc(NS(=O)(=O)c2ccc(NC(=O)c3cccc(OC(F)(F)C(F)F)c3)cc2)s1 | -3.99% |
| FC(F)(F)c1ccc2c3n(nc2c1)CCN=C3c1ccc(Cl)cc1 | 6.57% |
| Cn1c(=O)c2c(-c3cccc(Br)c3)c(C#N)c(N)nc2n(C)c1=O | -18.2% |
| CCOC(=O)C1=C(c2ccc(OC)cc2)C(=O)c2ccccc2C1=O | -27.7% |

| Structure (SMILES) | inhibition |
| --- | --- |
| Cc1cccc(C)c1OCCN1CCOCC1 | -12.2% |
| CCOC(=O)c1c(C)[nH]c2c1-c1ccccc1C(=O)C2=O | 50.2% (active) |
| CCn1c(SCC(=O)N/N=C/c2ccncc2)nc2ccccc21 | -15.2% |
| Clc1ccc(C[n+]2cc(-c3ccccc3)n3c2CCC3)cc1 | 1.51% |
| COc1cc(NC(=O)c2ccc(CNc3c(N4CCCC4)c(=O)c3=O)cc2)cc(OC)c1OC | -11.3% |
| C/C(Cc1ccccc1)=N\NC(=O)CNC(=O)c1ccc2c(c1)OCCO2 | -4.02% |
| CC(C)CCN1NC2(CCC(C)CC2)NC1=S (stereo unspecified) | 0.86% |
| CCOC(=O)C1(Cc2ccccc2C)CCCN(S(C)(=O)=O)C1 (stereo unspecified) | -3.76% |
| COc1cc(OC)cc(-c2c(-c3cccs3)c3cc(-c4ccc(OC)nc4)ccc3n2C)c1 | -3.15% |
| CC(C)Cc1nnc(NC(=O)CCc2ccccc2)s1 | -5.6% |
| Cc1cc(C)n(-c2nc(O)cc(=O)[nH]2)n1 | 9.58% |
| COc1ccc(CCNC(=O)Cc2ccc(C)cc2)cc1OC | -9.83% |
| COc1ccc(NC(=O)c2cc(-c3ccc(C)cc3)on2)cc1 | -2.96% |
| O=C(N[C@@H](Cc1ccccc1)C(=O)OCc1ccccc1)c1nc[nH]c1C(=O)N[C@@H](Cc1ccccc1)C(=O)OCc1ccccc1 | 0.44% |
| CCCCC(CC)CNCc1cccn1CCN1CCOCC1 (stereo unspecified) | -25.6% |
| COc1cc2c(cc1OC)C(c1ccccc1Br)NC(=O)C2 (stereo unspecified) | 1.27% |
| CCc1ccc(NC(=O)N[C@H](C(=O)O)C(C)CC)cc1 (stereo partly specified) | -3.41% |
| CC(C)NC(=O)/C(C#N)=C\c1ccc(N(C)C)c(Br)c1 | 7.74% |
| CCCn1c(C2CCCN2c2nc(-c3ccc(C)cc3)cs2)nc2cc(Cl)c(N3CCCCC3)cc21 (stereo unspecified) | 10.4% |
| NC1=NC(c2ccc([N+](=O)[O-])cc2)N(c2ccc(F)cc2)C(N)=N1 (stereo unspecified) | 9.95% |
| O=C(c1ccco1)N1CCN(C(=O)C2c3ccccc3Oc3ccccc32)CC1 | 42.8% (active) |
| COc1ccccc1-n1cn[nH]c1=S | 2.72% |
| CN(c1ccccn1)c1ncnc2[nH]ncc12 | 2.58% |
| O=C(CNc1ccc(F)cc1F)NC(=O)NCc1ccco1 | -14.3% |

| Structure (SMILES) | inhibition |
| --- | --- |
| O=C(COc1ccccc1)N1CCN=C1SCc1cccc(F)c1 | 8.04% |
| Nc1cccnc1Sc1ccccc1 | -1.9% |
| CCOc1cc2ccccc2cc1C(=O)Nc1ccccn1 | 3.24% |
| COc1ccccc1-c1oc2ccccc2c1C#CCCCCO | 7.1% |
| COc1ccc(CCN2C(=O)C(C)=C(C)C2=O)cc1OC | -7.13% |
| Cc1ccc(C)c(SCc2nc3sc(C(=O)O)c(C)c3c(=O)[nH]2)c1 | 8.97% |
| COc1ccc(C(C)NC(=O)C2CCCC2)cc1 (stereo unspecified) | 7.38% |
| CCCc1ccc(OCCNC(=O)c2ccccc2Br)cc1 | 17.8% |
| O=C1N[C@@H](Cc2ccccc2)C(=O)N2[C@H]1C[C@]1(Br)c3ccccc3N(S(=O)(=O)c3ccccc3)[C@H]21 | 12.6% |
| COc1ccc(NC(=O)CS(=O)(=O)c2ccccc2)cc1 | 34.6% |
| C/C(=N/NC(=O)CN1CCN(S(=O)(=O)c2ccc(Br)cc2)CC1)c1ccncc1 | -12.4% |
| CNC1(c2nnnn2-c2c(C)cccc2C)CCOC(C)(C)C1 (stereo unspecified) | 5.71% |
| Cc1ccccc1NC(=O)N1CCCC1C(=O)NCc1ccccc1 (stereo unspecified) | 1.78% |
| COc1ccc(C)cc1NC(=O)CNCc1cccs1 | 7.68% |
| COC(=O)c1ccc(COc2ccc(/C=N/NC(=O)C(=O)Nc3ccc(OC)cc3)cc2OC)o1 | 2.74% |
| CC1CN(c2nc(Nc3ccccc3)nc(N)c2[N+](=O)[O-])CC(C)O1 (stereo unspecified) | -1.38% |
| CCN(CC)CCCNC(=S)N(CCO)Cc1cc2cc3c(cc2[nH]c1=O)OCO3 | 4.58% |
| Cc1noc(C)c1NC(=O)Nc1cccc2c1O[C@H](CN(C)S(=O)(=O)c1c(C)noc1C)[C@@H](C)CN([C@H](C)CO)C2=O | -15.7% |
| Cc1cc(C)n(-c2ccc(Cl)c(C(=O)O)n2)n1 | 8.49% |
| CCN(CC)S(=O)(=O)c1ccc(NC(=O)c2cnc(C)cn2)cc1 | -1.77% |
| O=C(Cc1c(F)cccc1Cl)Nc1ncc([N+](=O)[O-])s1 | 39.5% (active) |
| CCOC(=O)c1cnc(COc2ccccc2Cl)[nH]c1=O | -10.2% |
| CCNC(=O)CCc1nc(-c2ccc(C)cc2)no1 | -1.21% |
| OC(CNC1CCCC1)COc1ccc(F)cc1 (stereo unspecified) | -4.99% |
